# Measurements reported in paper PMC7862700, “An all-to-all approach to the identification of sequence-specific readers for epigenetic DNA modifications on cytosine”.
# What was measured:
# Test in all cases: DAPPL (digital affinity profiling via proximity ligation, sequencing); 10 mM Tris-HCl pH 7.5, 50 mM NaCl, 1 mM DTT, 4% glycerol, room temperature, 30 min; GST-TFs on glutathione beads, 16-mer random dsDNA library, 0.1% formaldehyde crosslink after washing; high values mean tight binding
# Conditions in all cases: protein: recombinant; tags: N-terminal GST; dsDNA, one strand shown
# FLI1 = target: T1, FLI1 (Homo sapiens, UniProt Q01543 1-452)
# T1 sequence: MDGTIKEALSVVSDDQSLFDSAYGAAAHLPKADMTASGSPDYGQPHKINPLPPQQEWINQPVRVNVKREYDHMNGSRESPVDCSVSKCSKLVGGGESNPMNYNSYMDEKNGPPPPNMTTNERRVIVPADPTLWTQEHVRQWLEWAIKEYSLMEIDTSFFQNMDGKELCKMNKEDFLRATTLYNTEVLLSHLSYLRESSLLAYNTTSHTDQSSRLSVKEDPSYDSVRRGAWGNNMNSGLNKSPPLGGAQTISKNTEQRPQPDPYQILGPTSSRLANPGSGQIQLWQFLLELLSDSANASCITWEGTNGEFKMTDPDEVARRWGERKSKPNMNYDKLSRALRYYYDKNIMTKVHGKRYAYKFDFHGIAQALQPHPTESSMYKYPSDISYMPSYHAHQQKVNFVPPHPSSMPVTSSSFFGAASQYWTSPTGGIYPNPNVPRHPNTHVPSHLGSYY
# Outline: (§1)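 Human transcription factors fused to GST were expressed in yeast, captured on glutathione beads, given DNA barcodes and pooled with a GST-only negative control. Pools were incubated with 200 nmole of a 16-mer random double-stranded DNA library in Tris/NaCl/DTT/glycerol buffer at room temperature for 30 min. They were then washed, crosslinked with 0.1% formaldehyde, proximity-ligated (BsaI/T4 ligase, 1 h, 37 °C), PCR-amplified and sequenced on an Illumina NextSeq500. Binding signal is each 6-mer's read frequency for a factor divided by its frequency for the GST control.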
# ELK1 = target: T2, ELK1 (Homo sapiens, UniProt P19419 1-428)
# T2 sequence: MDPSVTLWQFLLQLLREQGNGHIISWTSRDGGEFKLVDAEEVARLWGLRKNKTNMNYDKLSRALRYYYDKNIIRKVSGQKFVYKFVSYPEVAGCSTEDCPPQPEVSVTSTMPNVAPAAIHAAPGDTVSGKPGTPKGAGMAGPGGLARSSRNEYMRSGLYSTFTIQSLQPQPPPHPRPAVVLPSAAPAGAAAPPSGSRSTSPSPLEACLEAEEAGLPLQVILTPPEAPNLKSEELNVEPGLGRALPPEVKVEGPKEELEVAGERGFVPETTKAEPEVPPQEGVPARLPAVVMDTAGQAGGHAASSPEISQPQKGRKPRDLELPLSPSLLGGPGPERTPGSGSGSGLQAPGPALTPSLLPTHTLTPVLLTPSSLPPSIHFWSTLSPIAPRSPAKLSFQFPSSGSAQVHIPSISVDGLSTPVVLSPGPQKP
# Outline: as §1
# GABPA = target: T3, GABPA (Homo sapiens, UniProt Q06546 1-454)
# T3 sequence: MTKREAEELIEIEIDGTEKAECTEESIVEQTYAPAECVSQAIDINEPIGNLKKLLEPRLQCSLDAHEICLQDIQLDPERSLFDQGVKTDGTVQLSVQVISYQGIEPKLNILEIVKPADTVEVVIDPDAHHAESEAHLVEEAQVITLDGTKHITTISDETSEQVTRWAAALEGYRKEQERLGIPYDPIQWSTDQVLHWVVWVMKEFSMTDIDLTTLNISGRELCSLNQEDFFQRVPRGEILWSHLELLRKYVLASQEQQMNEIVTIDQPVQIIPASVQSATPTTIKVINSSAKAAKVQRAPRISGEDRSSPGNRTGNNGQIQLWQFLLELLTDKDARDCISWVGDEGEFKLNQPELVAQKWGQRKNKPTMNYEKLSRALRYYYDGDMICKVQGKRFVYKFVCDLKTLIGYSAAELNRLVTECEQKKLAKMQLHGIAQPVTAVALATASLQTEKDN
# Outline: as §1
# ERG = target: T4, ERG (Homo sapiens, UniProt P11308 1-479)
# T4 sequence: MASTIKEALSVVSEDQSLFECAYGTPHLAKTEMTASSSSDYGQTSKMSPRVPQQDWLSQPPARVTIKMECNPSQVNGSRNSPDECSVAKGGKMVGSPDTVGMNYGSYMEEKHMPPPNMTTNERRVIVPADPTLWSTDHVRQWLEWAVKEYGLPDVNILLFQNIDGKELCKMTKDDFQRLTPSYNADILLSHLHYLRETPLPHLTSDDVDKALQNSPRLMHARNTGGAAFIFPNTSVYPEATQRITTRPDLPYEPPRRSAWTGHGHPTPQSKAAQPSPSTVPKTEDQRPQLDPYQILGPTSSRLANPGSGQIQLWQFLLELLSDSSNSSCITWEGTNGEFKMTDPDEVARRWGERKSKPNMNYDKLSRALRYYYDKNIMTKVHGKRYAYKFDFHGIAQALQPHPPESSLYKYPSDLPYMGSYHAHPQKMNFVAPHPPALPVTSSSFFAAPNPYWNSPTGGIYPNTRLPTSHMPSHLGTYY
# Outline: as §1
# ELF1 = ELF1 (Homo sapiens, UniProt P32519 1-619)
# Outline: as §1
# EHF = target: T5, EHF (Homo sapiens, UniProt Q9NZC4 1-300)
# T5 sequence: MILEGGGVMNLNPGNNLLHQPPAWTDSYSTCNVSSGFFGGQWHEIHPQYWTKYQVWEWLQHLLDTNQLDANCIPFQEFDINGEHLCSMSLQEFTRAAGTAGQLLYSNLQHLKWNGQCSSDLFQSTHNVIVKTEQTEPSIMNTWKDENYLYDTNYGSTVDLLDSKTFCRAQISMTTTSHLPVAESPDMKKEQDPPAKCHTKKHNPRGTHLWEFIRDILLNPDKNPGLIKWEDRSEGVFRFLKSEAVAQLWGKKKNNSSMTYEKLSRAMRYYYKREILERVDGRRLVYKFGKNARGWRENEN
# Outline: as §1
# SPI1 = SPI1 (Homo sapiens, UniProt P17947 1-270)
# Outline: as §1
# SPIB = SPIB (Homo sapiens, UniProt Q01892 1-262)
# Outline: as §1
# ELK3 = target: T6, ELK3 (Homo sapiens, UniProt P41970 1-407)
# T6 sequence: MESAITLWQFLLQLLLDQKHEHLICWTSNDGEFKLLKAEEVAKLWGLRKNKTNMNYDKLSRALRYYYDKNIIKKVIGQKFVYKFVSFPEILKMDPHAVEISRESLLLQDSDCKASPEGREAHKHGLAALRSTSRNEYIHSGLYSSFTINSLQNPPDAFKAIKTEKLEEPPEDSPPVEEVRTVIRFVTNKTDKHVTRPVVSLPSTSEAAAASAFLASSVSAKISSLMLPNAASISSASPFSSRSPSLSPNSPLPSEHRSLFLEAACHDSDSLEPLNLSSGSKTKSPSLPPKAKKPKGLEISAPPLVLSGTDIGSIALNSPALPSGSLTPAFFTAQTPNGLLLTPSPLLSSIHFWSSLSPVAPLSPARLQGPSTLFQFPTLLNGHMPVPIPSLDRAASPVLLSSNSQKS
# Outline: as §1
# Chain of SPIB (Q01892 whole entry): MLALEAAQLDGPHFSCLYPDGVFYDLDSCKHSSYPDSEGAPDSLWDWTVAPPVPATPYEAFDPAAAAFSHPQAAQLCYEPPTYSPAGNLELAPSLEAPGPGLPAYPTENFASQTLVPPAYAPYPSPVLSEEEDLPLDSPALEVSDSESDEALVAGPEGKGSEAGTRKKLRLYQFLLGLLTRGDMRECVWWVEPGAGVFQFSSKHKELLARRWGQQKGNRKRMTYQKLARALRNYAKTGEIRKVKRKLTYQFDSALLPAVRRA
# Chain of ELF1 (P32519 whole entry): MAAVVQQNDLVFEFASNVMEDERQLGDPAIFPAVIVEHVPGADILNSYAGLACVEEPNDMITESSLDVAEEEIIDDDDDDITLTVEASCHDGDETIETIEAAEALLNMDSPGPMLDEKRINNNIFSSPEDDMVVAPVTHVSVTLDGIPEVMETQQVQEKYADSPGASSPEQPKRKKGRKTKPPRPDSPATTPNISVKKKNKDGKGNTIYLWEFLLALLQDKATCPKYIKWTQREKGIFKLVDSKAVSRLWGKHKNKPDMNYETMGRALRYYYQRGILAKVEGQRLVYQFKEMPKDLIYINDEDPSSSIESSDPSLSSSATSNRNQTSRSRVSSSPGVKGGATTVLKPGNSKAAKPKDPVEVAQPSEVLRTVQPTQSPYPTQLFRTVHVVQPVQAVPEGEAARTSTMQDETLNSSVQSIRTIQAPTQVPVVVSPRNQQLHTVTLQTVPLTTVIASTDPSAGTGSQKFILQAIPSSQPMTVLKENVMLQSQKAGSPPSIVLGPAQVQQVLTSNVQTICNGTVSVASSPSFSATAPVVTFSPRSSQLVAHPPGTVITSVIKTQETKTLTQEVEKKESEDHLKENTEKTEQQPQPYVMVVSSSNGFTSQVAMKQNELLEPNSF
sequence,measurement,setting,value
TCTCTG,binding signal,FLI1,"1.67 fold enrichment (6-mer frequency, TF over GST control)"
same,binding signal,ELK1,"1.67 fold enrichment (6-mer frequency, TF over GST control)"
same,binding signal,GABPA,"1.47 fold enrichment (6-mer frequency, TF over GST control)"
same,binding signal,ERG,"1.56 fold enrichment (6-mer frequency, TF over GST control)"
same,binding signal,ELF1,"1.66 fold enrichment (6-mer frequency, TF over GST control)"
same,binding signal,EHF,"1.62 fold enrichment (6-mer frequency, TF over GST control)"
same,binding signal,SPI1,"1.52 fold enrichment (6-mer frequency, TF over GST control)"
same,binding signal,SPIB,"1.5 fold enrichment (6-mer frequency, TF over GST control)"
same,binding signal,ELK3,"1.52 fold enrichment (6-mer frequency, TF over GST control)"
